Test results published in PubChem BioAssay (Tox21).
A number with no mark means an inactive call. Results filed as inconclusive are left out. Entries that show only a call come without a potency. Active and inactive are the calls of the source. Unless noted, calls follow the shape of the dose curve; as a rule, active = well fitted curve in the direction sought with a large enough effect in the repeat runs; inconclusive = weak or mixed curves; inactive = no such curve, though single readings can be large; an effect the other way counts as inactive or inconclusive.

Experiments:
[1] = qHTS assay for small molecules that induce genotoxicity in human embryonic kidney cells expressing luciferase-tagged ATAD5 (AID 651632); also: nearly all actives have a fitted effect of over 15% in size
Procedure, shortened: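 Concentration-response screen for ATAD5 upregulation in HEK293T luciferase reporter cells; 16 hr treatment at 37C, then luminescence after 30 min with Amplite at room temperature.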

[2] = qHTS assay for small molecule agonists of the p53 signaling pathway - cell viability (AID 651633; calls by dose curve; also: nearly all actives have a fitted effect of over 30% in size; also: potency is read from the fitted curve at half-maximal effect)
Procedure, shortened: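 p53RE-bla cells, seeded at 4,000 per well and rested 5 h at 37 C/5% CO2, received compounds in DMSO for 16 h at 37 C. CellTiter-Glo was then added, and luminescence was read after 30 min at room temperature to gauge cytotoxicity.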

[3] = qHTS assay for small molecules that induce genotoxicity in human embryonic kidney cells expressing luciferase-tagged ATAD5 - cell viability (AID 651634; calls by dose curve; also: nearly all actives have a fitted effect of over 25% in size; also: potency is read from the fitted curve at half-maximal effect)
Procedure, shortened: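 15.5 hr compound or vehicle exposure of HEK293T cells expressing luciferase-tagged ATAD5 at 37C; live-cell protease activity is read by fluorescence after 30 min of CellTiter-Fluor.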

[4] = qHTS assay for small molecule disruptors of the mitochondrial membrane potential - cell viability (AID 720634; calls by dose curve; also: nearly all actives have a fitted effect of over 20% in size; also: potency is read from the fitted curve at half-maximal effect)
Procedure, shortened: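 In this qHTS format, HepG2 cells plated overnight were pinned with compound, incubated 1 hr, and assayed for ATP luminescence with CellTiter-Glo after m-MPI dye addition.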

[5] = qHTS assay to test for compound auto fluorescence at 590 nm (red) in HepG2 cells (AID 720674)
Procedure, shortened: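 Compound auto-fluorescence is scored relative to Rose Bengal sodium, measured at 540/590 nm in live HepG2 cultures after 1 hr compound contact (37 C, 5% CO2).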

[6] = qHTS assay to test for compound auto fluorescence at 535 nm (green) in HepG2 cells (AID 720675)
[7] = qHTS assay to test for compound auto fluorescence at 590 nm (red) in HEK293 cells (AID 720679)
Procedure, shortened: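 Each well held 2,000 HEK293 cells in medium containing 10% dialyzed FBS. Following 4-5 hr attachment at 37C, 23 nL test compound or DMSO was added; plates sat overnight, and red fluorescence (540/590nm) was recorded.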

[8] = qHTS assay to test for compound auto fluorescence at 460 nm (blue) in HEK293 cells (AID 720678)
Procedure, shortened: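 Cells were seeded and left to adhere for 4-5 hr at 37C. Compounds were then pin-transferred. After an overnight incubation at 37C under 5% CO2, intrinsic fluorescence at 405/460 nm was measured and referenced to triamterene.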

[9] = qHTS assay for small molecule disruptors of the mitochondrial membrane potential (AID 720635); also: potency is read from the fitted curve at half-maximal effect
Procedure, shortened: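 HepG2 cells (2,000/well) attached overnight at 37C, then took compound for 1 hr at 37C, 5% CO2. Mito-MPS dye was added for 30 min; fluorescence was read at 490/535 nm (monomers) and 540/590 nm (aggregates).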

SMILES | Potency [1] | Potency [2] | Potency [3] | Potency [4] | Potency [5] | Potency [6] | Potency [7] | Potency [8] | Potency [9]
c1ccc(Nc2cccc3ccccc23)cc1 | inactive | inactive | inactive | 54.5 µM (active) | inactive | inactive | inactive | – | –
Cc1nc(Nc2ncc(C(=O)Nc3c(C)cccc3Cl)s2)cc(N2CCN(CCO)CC2)n1 | inactive | inactive | – | inactive | inactive | inactive | inactive | – | –
C[Si](C)(C)Cl | inactive | inactive | inactive | inactive | inactive | inactive | inactive | inactive | –
CC(C)OC(=O)c1cc(C(=O)OC(C)C)cc([N+](=O)[O-])c1 | inactive | inactive | inactive | – | inactive | inactive | inactive | inactive | –
CCCCCCCCCCCCCOP(=O)(O)O | inactive | 48.6 µM (active) | inactive | inactive | inactive | inactive | inactive | – | –
CNC(=S)NN | inactive | inactive | inactive | inactive | inactive | inactive | inactive | – | –
CC(C)c1ccc(O)c(C(C)C)c1 | inactive | inactive | – | inactive | inactive | inactive | inactive | inactive | –
c1ccc(Sc2ccccc2)cc1 | inactive | inactive | inactive | inactive | inactive | inactive | inactive | inactive | –
Oc1ccc(-c2ccccc2)c(Cl)c1 | inactive | 61.1 µM (active) | inactive | – | inactive | inactive | inactive | inactive | 8.63 µM (active)
O=C1NC2CCCCN2C12CCN(CCCN1c3ccccc3CCc3ccc(Cl)cc31)CC2 (stereo not given) | inactive | inactive | – | inactive | inactive | inactive | inactive | inactive | –
CCCCNc1c(C(=O)OCC)c(C)nc2c1cnn2CC | inactive | inactive | inactive | – | inactive | inactive | inactive | inactive | –
CCCCCCC(C)Nc1ccc(Nc2ccccc2)cc1 (stereo not given) | inactive | 54.5 µM (active) | inactive | – | inactive | inactive | inactive | inactive | 30.6 µM (active)
CCCCCCCC/C=C/CCCOC(C)=O | inactive | inactive | inactive | inactive | inactive | inactive | inactive | inactive | –
CCCN(CCc1cccs1)[C@H]1CCc2c(O)cccc2C1 | inactive | inactive | inactive | inactive | inactive | inactive | inactive | inactive | –
C=CC(=O)OCC(O)COc1ccccc1 (stereo not given) | inactive | 54.5 µM (active) | – | inactive | inactive | inactive | inactive | inactive | –
CCN(CC)CCSC(=O)C(c1ccccc1)c1ccccc1 | inactive | inactive | inactive | inactive | inactive | inactive | inactive | inactive | –
Cc1occc1SSc1ccoc1C | inactive | inactive | – | inactive | inactive | inactive | inactive | – | –
C=C[C@](C)(O)CC[C@@H]1[C@@]2(C)CCCC(C)(C)[C@@H]2CC[C@@]1(C)O | inactive | 61.1 µM (active) | – | – | inactive | inactive | inactive | inactive | 43.3 µM (active)
Brc1ccccc1-c1ccccc1 | inactive | inactive | inactive | – | inactive | inactive | inactive | – | –
CCN(CC)CCOc1ccc(C(O)(Cc2ccc(Cl)cc2)c2ccc(C)cc2)cc1 (stereo not given) | inactive | 29.8 µM (active) | – | inactive | inactive | inactive | inactive | inactive | –
Cc1oc(-c2ccccc2)nc1CCOc1ccc(C[C@H](Nc2ccccc2C(=O)c2ccccc2)C(=O)O)cc1 | inactive | 21.7 µM (active) | 54.5 µM (active) | – | inactive | inactive | inactive | inactive | 61.1 µM (active)
CN(C)CCOC(c1ccccc1)c1ccccc1 (tested in a mixture with another compound) | inactive | inactive | inactive | inactive | inactive | inactive | inactive | inactive | –
CC(C)(C)CC(C)(C)c1ccccc1O | inactive | 43.5 µM (active) | – | 27.4 µM (active) | inactive | inactive | inactive | inactive | –
O=C1NCN(c2ccccc2)C12CCN(CCCC(c1ccc(F)cc1)c1ccc(F)cc1)CC2 | inactive | 26.6 µM (active) | 26.6 µM (active) | 21.1 µM (active) | inactive | inactive | inactive | inactive | –
